Experimental data published in PubChem BioAssay AID463173 (ICCB-Longwood Screening Facility, Harvard Medical School, 2010).
In all, about 52,000 compounds went through this assay and about 4,300 (8.3%) were called active. The sample holds actives, similar compounds and a random draw of the others, so the mix is not that of the screen. Rule as the data show it: active = survival mostly below about 52% (no sharp cut-off); inactive = mostly above about 56%.

These compounds were tested on DeltatarO mutant (assay: S. aureus survival, RN4220 and DeltatarO strains – OD600, teichoic acid synthesis inhibitors, primary screen (AID 463173)). Conditions: S. aureus RN4220 wild type/DeltatarO growth, OD600, 18 h, stronger effect = lower value, screened at 18.75 µg/mL (by protocol).

Row | SMILES | survival
1 | Cc1c(C)n(Cc2ccccc2)c2ccc(C(=O)NCCc3ccccc3Cl)cc12 | 84% (inactive)
2 | O=C(Cc1ccccc1)NC1CC(=O)N(c2ccccc2)C1 (stereo not given) | 87% (inactive)
3 | CCCCSc1nnc2n(-c3cccc(C)c3)c(=O)c3c4c(sc3n12)CCCC4 | 1% (active)
4 | CCCCC(=O)Nc1cc(-c2cn3cccnc3n2)ccc1C | 102% (inactive)
5 | COc1ccc(CCNC(=O)C(=O)NCC(c2cccs2)S(=O)(=O)c2cccs2)cc1 (stereo not given) | 78% (inactive)
6 | CCOC(=O)c1c(SCC(=O)Nc2nc3ccc(C)cc3s2)nc(=O)[nH]c1C | 70% (inactive)
7 | CCc1ccc(NC(=O)C(Cc2ccccc2)NS(=O)(=O)c2ccc3c(c2)c(=O)n(C)c(=O)n3C)cc1 (stereo not given) | 45% (active)
8 | COc1ccccc1NC(=O)c1ccc(C)o1 | 61% (inactive)
9 | Cc1ccc(-c2nn(CO)c(=S)o2)cc1 | 48% (active)
10 | Cn1c(=O)c2c(-c3ccccc3Br)n(CCc3ccccc3)cc2n(C)c1=O | 45% (active)
11 | Cc1ccc(Cn2c(=O)n(-c3ccc(C)c(C)c3)c(=O)c3c(C)c(C)sc32)cc1 | 71% (inactive)
12 | Cc1ccc(-n2ncc(C(=O)NCc3ccc4c(c3)OCO4)c2C2CCN(C(=O)OC(C)(C)C)CC2)c(C)c1 | 92% (inactive)
13 | COc1cc2nc(NCCC(C)C)n3nc(-c4ccccc4)nc3c2cc1OC | 49% (inactive)
14 | CCOc1ccc2nc(NCCNC(=O)NCc3ccccc3)c(C#N)cc2c1 | 98% (inactive)
15 | COc1ccc(C(=O)N2CCC(c3nc4ccccc4s3)CC2)cc1Cl | 62% (inactive)
16 | Cc1cccc(C)c1OCC(=O)NCC1(N(C)C)CCCCC1 | 86% (inactive)
17 | Cc1ccnc(NC(c2cc(C)ccc2O)c2ccc3cccnc3c2O)c1 (stereo not given) | 4% (active)
18 | O=C(Cn1c(=O)ccc2cc(S(=O)(=O)N3CCCC3)ccc21)Nc1ccccc1 | 57% (inactive)
19 | O=C(NCCc1ccccc1)C(=O)Nc1cccc(Br)c1 | 68% (inactive)
20 | COCCNc1nc(NCc2ccccc2OC)c2cnn(C)c2n1 | 69% (inactive)

Row | SMILES | survival
21 | O=C1c2[nH]nc(-c3ccccc3O)c2C(c2ccc(Cl)cc2)N1Cc1ccco1 (stereo not given) | -1% (active)
22 | CCOC(=O)N1CCc2c(sc(NCc3sccc3C)c2C(=O)Nc2ccccc2OCC)C1 | 94% (inactive)
23 | CCOc1ccccc1CNC(=O)c1nc(-c2ccc(Cl)cc2)n2c1CCCCC2 | 67% (inactive)
24 | CCOc1nc(Nc2ccc(OC)cc2)nc(N2CCOCC2)n1 | 70% (active)
25 | CCc1ccc(CNC(=O)c2nn(-c3ccc(OC)c(Cl)c3)c(=O)c3c2c2ccccc2n3C)cc1 | 104% (inactive)
26 | CCC(C)(C)NC(=O)C(NS(=O)(=O)c1cccs1)c1ccccc1 (stereo not given) | 84% (inactive)
27 | CCOc1ccc(CNC(=O)CCn2c(=O)c3cccn3c3ccc(F)cc32)cc1 | 45% (active)
28 | CCCCc1ccc(NC(=O)c2ccc3c(c2)CCN3S(=O)(=O)c2ccccc2)cc1 | 53% (inactive)
29 | CCOc1ccc(CCNC(=O)c2cnc3c(-c4ccccc4)c(C)nn3c2C)cc1OCC | 20% (active)
30 | O=C(CCC(=O)N1CCSc2ccccc21)NCc1ccccc1Cl | 70% (inactive)
31 | Cc1ccc(C)c(NC(=O)c2nnn(CC(=O)Nc3cccc(C)c3C)c2N)c1 | 98% (inactive)
32 | O=C(CN1C(=O)CCn2nc(-c3ccccc3)cc21)NCc1ccccc1 | 106% (inactive)
33 | Cc1ccc(Cn2cc3c(n2)-c2c(oc(C(=O)Nc4ccc(F)cc4F)c2C)CC3)cc1 | 85% (inactive)
34 | COc1ccc2nc(NC(=O)c3nc(SC(C)C)ncc3Cl)sc2c1 | 93% (inactive)
35 | O=C(NCCc1ccc(Cl)cc1)c1ccc2c(c1)N(Cc1ccccc1)CCS2 | 102% (inactive)
36 | COc1ccc(OC)c(CNC(=O)c2ccc(Sc3ccc(Cl)cc3)c(NC(C)=O)c2)c1 | 83% (inactive)
37 | CCc1ccc(O)c(C(=O)c2cnc3cc(-c4ccc(C)cc4)nn3c2)c1 | 89% (inactive)
38 | O=C(NCCC1=CCCCC1)c1ccc2c(c1)N(Cc1cccc(Cl)c1)C(=O)c1ccccc1S2=O (stereo not given) | 37% (active)
39 | Cc1oc(-c2ccc(Cl)cc2)nc1Cn1c(=O)cc(-c2ccccc2)c2c(C)nn(C)c21 | 88% (inactive)
40 | CCc1ccc(NC(=O)CSC2=Nc3ccccc3C3=NC(CCC(=O)NCc4ccccc4OC)C(=O)N23)cc1 (stereo not given) | 55% (inactive)

Row | SMILES | survival
41 | COc1cccc(-c2nc(S(=O)(=O)c3ccc(C)cc3)c(N3CCCCCC3)o2)c1 | 55% (inactive)
42 | Cc1ccc(-c2nc(CCNC(=O)C(=O)Nc3c(C)cccc3C)cs2)cc1 | 8% (active)
43 | CCn1c(O)c(/C=C/c2nc3ccccc3n2CC)sc1=S | 78% (inactive)
44 | Cc1cccc(NC(=O)Cn2nc(-c3ccc(Cl)cc3)c3ccccc3c2=O)c1 | 142% (inactive)
45 | Cc1ccc(NC(=O)CC2Nc3ccccc3NC2=O)cc1C (stereo not given) | 58% (inactive)
46 | CCCCN(CC)C(=O)CSc1nc2n[nH]c(C)c2c(=N)n1-c1cccc(C)c1 | 88% (inactive)
47 | Cc1cccc(NC(=O)c2sc3nc(-c4cc5ccc(O)cc5oc4=O)[nH]c(=O)c3c2C)c1 | 46% (inactive)
48 | COC(=O)c1c(SCC(=O)Nc2cc(C)cc(C)c2)[nH]c2ccccc2c1=O | 39% (active)
49 | COc1ccccc1CNS(=O)(=O)c1cc(-c2cc(C)no2)ccc1C | 102% (inactive)
50 | c1coc(CNc2ncnc3sc4c(c23)CCCC4)c1 | 107% (inactive)
51 | Cc1ccc(C(C)C)c(OCC(=O)Nc2cc(-c3nc4ccccc4[nH]3)ccc2C)c1 | 71% (inactive)
52 | CCc1cccc(NC(=O)Cn2nc(-c3ccc(OC)cc3)ccc2=O)c1 | 83% (inactive)
53 | NC(=O)CCn1c2ccccc2c2ccccc21 | 78% (inactive)
54 | CCOC(=O)c1cccc(Nc2cc(C)nc(C)n2)c1 | 65% (inactive)
55 | CNCCCc1cc(C)ccc1O | 59% (inactive)
56 | CCOC(=O)C1=C(CN2CCN(c3ccc(Cl)cc3)CC2)NC(=O)NC1c1ccc(F)cc1 (stereo not given) | 70% (inactive)
57 | COc1ccc(CCNC(=O)c2c(O)nc3c(C)cccn3c2=O)cc1OC | 91% (inactive)
58 | Cc1ccc(CNC(=O)CCSCc2ccccc2F)cc1 | 78% (inactive)
59 | Cc1ccccc1-n1nc(CO)c(C(=O)NCc2cccs2)n1 | 79% (inactive)
60 | Cc1ccc(Sc2c(C)nn(-c3ccccc3)c2OC(=O)CC(C)C)cc1 | 21% (active)
